Measured values as given in PubChem BioAssay AID485364 (National Center for Advancing Translational Sciences (NCATS), 2010).
Out of some 360,000 compounds screened, about 11,000 (3.1%) were called active. Another 4% or so got no clear call; they are omitted. Calls come from the whole dose curve; as a rule, active = well fitted inhibition curve with a large enough effect; inconclusive = small, poorly fitted or top-dose-only effect; inactive = no such curve, though single readings can be large or run the other way. What follows is part of a selection rich in actives, with near analogues and random picks from the rest. A call without a number means that no potency is given here.

Each molecule was assayed against Schistosoma mansoni thioredoxin glutathione reductase (TGR) (UniProt Q962Y6) (assay: qHTS Assay for the Inhibitors of Schistosoma Mansoni Peroxiredoxins). Conditions: purified TGR, DTNB reduction, TNB absorbance 405 nm; series mostly up to 114 µM.
Outline: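 TGR 20 nM + NADPH 100 uM (dispensed conc.), cpd preinc 15 min RT; start with NADPH (500 uM addition) then DTNB (15 mM addition). Kinetic TNB absorbance, 405 nm filter. Four-parameter Hill fit across titration.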
Note: nearly all actives have a fitted effect of over 60% in size.
Potency is the fitted concentration of half-maximal effect.

SMILES	Potency
O=C(CN1C(=O)COc2ccccc21)Nc1ccc(F)cc1	70.8 µM (active)
Cc1nnc2n1N=C(c1ccccc1)CS2	39.8 µM (active)
COc1ccc(C(=O)Nc2ccc(-n3nncc3-c3ccccc3)cc2)cc1OC	inactive
COc1ccc(C(=O)c2oc3ccccc3c2NC(=O)COc2cccc(C)c2)cc1	inactive
Cc1ccc(/C=C/C(=O)OCC(=O)NCc2ccc(Cl)cc2)o1	25.1 µM (active)
Cc1ccc2[nH]c3c(=O)n(CC(=O)NC(C)C)ncc3c2c1	inactive
Cc1cccc(CSc2ccc(-c3cccs3)nn2)c1	inactive
COc1ccc(C(=O)CSc2nnc(COc3ccccc3)n2Cc2ccco2)cc1	39.8 µM (active)
O=C(c1cn2ccccc2n1)N1CCc2c([nH]c3ccccc23)C1c1ccccn1 (configuration not stated)	inactive
COC(=O)c1cc(C)sc1NC(=O)CC1Nc2ccccc2NC1=O (configuration not stated)	inactive
COc1cccc(OCCn2c(-c3ccc(Br)cc3)nc3ccccc3c2=O)c1	inactive
O=C1[C@@H]2C(c3cccnc3)=NO[C@@H]2C(=O)N1c1ccc(Cl)cc1Cl	8.91 µM (active)
COc1ccccc1CCNC(=O)C(=O)NCCC1CCCCN1S(=O)(=O)c1cccs1 (configuration not stated)	inactive
COC(=O)c1ccccc1NC(=O)Cc1ccccc1OC	inactive
COc1ccc(OCCCn2cccc2/C=C2/C(=N)N3OC(C)=CC3=NC2=O)cc1	inactive
CN(C(=O)CSc1nnc(NC(=O)Nc2ccccc2)s1)c1ccccc1	inactive
O=C(NC1CC(=O)N(c2ccc(Cl)cc2)C1)C1CCCC1 (configuration not stated)	inactive
COc1ccc(-c2c3c(=O)n(C)c(=O)n(C)c3cn2NC(C)=O)cc1	inactive
CCn1c(SCC(=O)Nc2cc(C)c(Cl)cc2OC)nnc1-c1ccco1	inactive
COC1=C(N2CCOCC2)C(=O)c2ccccc2C1=O	17.8 µM (active)
Cc1ccccc1CNC(=O)C(=O)NCC(c1cccs1)S(=O)(=O)c1cccs1 (configuration not stated)	25.1 µM (active)
CCc1ccc(NC(=O)CCCc2nnc3n(CCCOC)c(=O)c4sccc4n23)cc1	inactive

SMILES	Potency
O=C(NCc1ccco1)c1sc2cccc(F)c2c1Cl	39.8 µM (active)
COc1ccc(N(C)C(=O)CCS(=O)(=O)c2cccc3nsnc23)cc1	inactive
COc1ccccc1CNC(=O)CCCN1C(=O)NC2(CCCC2)C1=O	inactive
COCCNC(=O)CSc1nc(-c2ccccc2)[nH]c1-c1ccc(C)cc1	inactive
Cn1c(=O)c2c(ncn2CC(=O)Nc2cccc(C(F)(F)F)c2)n(C)c1=O	inactive
COc1cc(Cl)c(C)cc1NC(=O)CCc1nc2cccnc2n1Cc1cccs1	inactive
O=C(Cn1c(=O)n(-c2ccc(F)cc2)c(=O)c2sc3ccccc3c21)NC1CCCC1	inactive
COc1ccc(C=C(C#N)C#N)c(CSc2ccccn2)c1	1 µM (active)
Cc1ccc(Cl)cc1N1CCN(C(=O)c2cn(C)c3ccc(S(=O)(=O)N(C)C4CCCCC4)cc3c2=O)CC1	inactive
O=C(CN1C(=O)CCn2nc(-c3ccccc3)cc21)NCc1ccccc1	inactive
C=CCn1c(CNC(=O)c2ccco2)nnc1SCC(=O)c1ccc(OC)cc1	inactive
COc1ccc(NC(=O)C2CCN(c3ccc(Sc4ccc(C)cc4)nn3)CC2)c(OC)c1	inactive
Cc1cccc(NC(=O)CSc2nc(-c3ccco3)cc(C(F)(F)F)n2)c1C	inactive
COc1ccc(Cl)cc1NC(=O)CCn1c(=O)c2cccn2c2ccccc21	inactive
O=C(NCCCO)C(=O)Nc1c2c(nn1-c1ccccc1)CSC2	inactive
O=C(CSc1nnc(-c2c[nH]c3ccccc23)n1-c1ccc(F)cc1)NCc1ccco1	inactive
COc1ccc(-c2cc(C(F)(F)F)nc(S(C)(=O)=O)n2)cc1OC	31.6 µM (active)
CCc1nc2cccnc2n1-c1ccc(C(=O)O)cc1	44.7 µM (active)
COc1ccc(NC(=O)CSc2nc3ccccc3n2CC(=O)N2CCCCC2C)cc1 (configuration not stated)	inactive
Cc1ccc(/C=C/C(=O)Nc2cc(S(=O)(=O)N3CCCCCC3)ccc2OCC(F)(F)F)o1	inactive
O=S(=O)(c1cc(Cl)ccc1Cl)N1CCN(Cc2ccco2)CC1	inactive
Brc1ccc(CSc2ccc(-c3ccco3)nn2)cc1	17.8 µM (active)

SMILES	Potency
COc1cccc(CNC(=O)CCc2nc(-c3ccc(C)cc3)no2)c1	inactive
Cc1cccc(OCC(=O)N(Cc2ccc(C(C)C)cc2)Cc2ccco2)c1C	inactive
CCc1cnc2c(c1SCC(=O)N1CCC(C)CC1)c(=O)n(C)c(=O)n2C	inactive
Cc1ccc(-c2nnc(Nc3cccc(Br)c3)c3ccccc23)cc1S(=O)(=O)NCC1CCCO1 (configuration not stated)	inactive
O=C(NC(=S)NC1CCCCC1)c1ccc(Cl)cc1	inactive
CCOc1ccc(OCC)c(NC(=O)c2cc(C)nc3c2c(C)nn3-c2cccc(Cl)c2C)c1	inactive
Cc1c(Cl)cccc1NC(=O)c1noc2c1CCCC2	inactive
CCCCn1c(SCC(=O)N2CCCC2=O)nc2cc(S(N)(=O)=O)ccc21	inactive
NC(=O)C1(N2CCCCC2)CCN(C2CC(=O)N(Cc3ccc(N4CCCC4=O)cc3)C2=O)CC1 (configuration not stated)	25.1 µM (active)
CC(=O)Oc1cc2c(C(=O)NCCN3CCOCC3)c(C)oc2c2ccccc12	25.1 µM (active)
Cc1noc(/C=C/c2ccco2)c1S(=O)(=O)N1CCC(C(=O)N2CCc3ccccc32)CC1	44.7 µM (active)
CCOC(=O)c1scc(-c2ccccc2)c1S(=O)(=O)Nc1ccccc1F	inactive
COc1ccccc1NC(=O)[C@H](COCc1ccccc1)NC(=O)OC(C)(C)C	inactive
CC(C)C(=O)NCC(c1cccs1)S(=O)(=O)c1ccc(F)cc1 (configuration not stated)	inactive
Cc1ccc(C(=O)Nc2ccccc2F)cc1S(=O)(=O)N1CCOCC1	inactive
CC1CN(S(=O)(=O)c2ccc(C(=O)Nc3sccc3C(N)=O)cc2)CC(C)O1 (configuration not stated)	inactive
CCOc1ccc(CNC(=O)c2cc(-c3ccc(Cl)s3)nc3ccccc23)cc1	inactive
O=C(Nc1nc(-c2ccco2)c(-c2ccco2)s1)c1ccco1	7.94 µM (active)
CCOc1cccc(/C=N/N2C(=O)CSC2=S)c1O	3.55 µM (active)
Cc1ccc(N2C(=O)C3C(c4ccccc4)(C2=O)C3(c2ccccc2)c2ccccc2)cc1 (configuration not stated)	inactive
COc1ccc(-c2nc(SCC(=O)N3CCCC3)n[nH]2)cc1	inactive
O=c1cc(-c2ccccc2)nc(N2CCCCC2)[nH]1	inactive

SMILES	Potency
CCN(CC(=O)NCc1ccco1)S(=O)(=O)c1ccc(F)cc1	inactive
Cc1ccc(S(=O)(=O)N(CC(=O)Nc2ccc(Cl)cc2Cl)c2ccccc2C)cc1	inactive
COc1ccc(C2NC(=O)c3ccccc3N2)cc1 (configuration not stated)	inactive
Cc1cc(N=Nc2ccc3ccccc3c2)ccc1O	inactive
CCCCNC(=O)c1cc(-c2ccc(Cl)c(Cl)c2)on1	inactive
Cc1cccc(NC(=O)c2nnn(CC(=O)Nc3ccc(C(C)C)cc3)c2N)c1C	inactive
Cc1ccc(NC(=O)c2cc(-c3ccc(C)o3)nc3ccccc23)nc1	11.2 µM (active)
CCOC(=O)Cn1c(=O)n(-c2ccccc2OC)c2nc(-c3cccc(F)c3)nc(C(N)=O)c21	inactive
O=C(c1cccc([N+](=O)[O-])c1)N1CCN(C(=O)c2ccco2)CC1	inactive
Clc1cc(-c2ccc(/C=N/n3cnnc3)o2)ccc1Br	inactive
CCOC(=O)C(=CNNc1ccsc1C(=O)OC)C(=O)OCC	20 µM (active)
CCN(CC(=O)Nc1ccc(Cl)c(S(=O)(=O)N(C)C)c1)Cc1nc2ccccc2c(=O)[nH]1	39.8 µM (active)
Cc1cc(NC(=O)CN2CCCC(C)C2)n(-c2nc3ccccc3s2)n1 (configuration not stated)	12.6 µM (active)
COc1cc(C)ccc1OCCSc1nc2ccc(NC(=O)c3ccc(C)cc3)cc2s1	inactive
CC(C)Oc1ccc(CNC(=O)C2CCN(c3nc4ccccc4n(C)c3=O)CC2)cc1	inactive
Cn1cncc1COC(=O)c1ccc(Cl)cc1	inactive
CSc1nc(-c2ccco2)nn1C(=O)c1ccccc1Cl	7.08 µM (active)
CSc1ccc(CCNC(=O)c2ccc3c(c2)nc2n3CCOC2)cc1	inactive
CCOC(=O)c1c(NC(=S)NC(=O)/C=C/c2cccs2)sc(C)c1C	inactive
COc1ccc(CNC(=O)c2cc3c(=O)[nH]c4ccc(C)cc4c3s2)c(OC)c1	inactive
CCOc1ccccc1CNC(=O)Nc1cn(CC(C)C)c(=O)c2ccccc12	inactive
COC(=O)c1cnc(N2CCN(c3ccccc3OC)CC2)c2ccccc12	inactive

SMILES	Potency
Cc1cc(Br)ccc1NC(=O)Cn1cnc2sc(C)c(S(=O)(=O)N3CCN(C)CC3)c2c1=O	inactive
CCCNC(=O)NCc1ccc(N2CCCC2=O)cc1	inactive
Cc1ccccc1-n1nc(C)c2cc(C(=O)NC3CC3)sc21	inactive
COc1ccc(-c2nc3ccccc3o2)cc1NC(=O)c1cc([N+](=O)[O-])ccc1N1CCOCC1	inactive
Cc1ccc(O)c(NC(=O)c2cc(-c3ccc(F)cc3)no2)c1	inactive
CCOc1ccc(N(Cc2ccccc2)C(=O)c2nc(SCC)ncc2Cl)cc1	inactive
O=C(O)CCn1cc(/C=C/C(=O)c2ccc(Cl)cc2)c(-c2cccc(Br)c2)n1	inactive
COc1ccc(S(=O)(=O)Nc2cc3c(C(=O)OC(C)C)c(C)oc3c3ccccc23)cc1	inactive
CCc1ccccc1NS(=O)(=O)c1ccc2nc(-c3ccccc3)[nH]c2c1	inactive
COc1ccc(-c2noc(CCC(=O)N(C)c3ccccc3C)n2)cc1	inactive
CCOC(=O)C1(Cc2ccccc2C)CCCN(S(C)(=O)=O)C1 (configuration not stated)	inactive
Cc1n[nH]c(=O)c2c(NC(=O)CSc3ccccc3F)oc(C)c12	inactive
CNC(=O)c1ccc(-c2nc(CN3CCc4ccccc43)c(C)o2)cc1	inactive
O=C(CCNS(=O)(=O)c1ccccc1C(F)(F)F)NCc1ccc2c(c1)OCO2	inactive
CN=C1S/C(=C\c2c(OC)cc(OC)cc2OC)C(=O)N1C	inactive
CC(Sc1oc(-c2ccco2)nc1S(=O)(=O)c1ccc(Br)cc1)c1ccccc1 (configuration not stated)	inactive
CN(Cc1cccs1)C(=O)Cc1c[nH]c2ccccc12	inactive
COc1ccc(C(=O)Nc2nonc2-c2ccc(OC)c(OC)c2)cc1Cl	inactive
COC(=O)CN(C(=S)Nc1ccc(Cl)cc1)C1CC(=O)N(c2ccc(OC)cc2)C1=O (configuration not stated)	inactive
